The values below come from PubChem BioAssay (EPA / NIEHS).

As usually defined, the AC50 is the midpoint of the concentration-response curve, whichever way the signal moves.

Active and inactive are the calls of the source. How the source made its calls: active means hit-call score of the fitted dose curve at least 0.9, where 1 is the maximum; inactive means score below 0.9.

Read-out in test [1]: Thrombomodulin, THBD (gene 7056)
Nature of the test: BSK_3C_Thrombomodulin: BioMAP Diversity Plus: 3C Assay for Thrombomodulin Biomarker Activity (AID 2283029). The settings on record: primary human endothelial cells (HUVEC); actives raise or lower the signal. The method, boiled down: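 HUVEC, 3C conditions; compound 24 h; thrombomodulin by ELISA; bidirectional curve fit vs DMSO baseline; parallel SRB total-protein staining for cytotoxicity.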

Read-out in test [2]: Urokinase-type plasminogen activator receptor (uPAR), PLAUR (gene 5329)
Nature of the test: BSK_4H_uPAR: BioMAP Diversity Plus: 4H Assay for Urokinase-type plasminogen activator receptor (uPAR) Biomarker Activity (AID 2283030). The settings on record: primary human endothelial cells (HUVEC); actives raise or lower the signal. The method, boiled down:
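uPAR level read by ELISA on HUVEC cultures (BioMAP 4H) 24 h post-dosing, analyzed for gain or loss relative to DMSO. Parallel SRB staining assessed overt cytotoxicity.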

Read-out in test [3]: Vascular endothelial growth factor receptor 2 (Homo sapiens) (UniProt P35968)
Nature of the test: BSK_4H_VEGFRII: BioMAP Diversity Plus: 4H Assay for Vascular endothelial growth factor receptor 2 (VEGFR2) Biomarker Activity (AID 2283031).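 On AC50: cell-surface VEGFR2 protein level quantified by ELISA.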 Conditions: primary human endothelial cells (HUVEC); actives raise or lower the signal. Summed up:
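Measured by ELISA after 24 h of compound treatment: VEGFR2 on primary human umbilical vein endothelial cells, fitted in both directions relative to DMSO. Parallel cultures received SRB staining (560 nm) for overt cytotoxicity.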

Read-out in test [4]: Human Leukocyte Antigen - DR isotype (HLADR), HLA-DRA (gene 3122)
As to the kind of experiment: BSK_BE3C_HLADR: BioMAP Diversity Plus: BE3C Assay for Human Leukocyte Antigen - DR isotype (HLADR) Biomarker Activity (AID 2283032). Conditions: primary human bronchial epithelial cells; actives raise or lower the signal. Summed up: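 Primary human bronchial epithelial cells (BE3C); 24 h chemical exposure; HLA-DR by ELISA; bidirectional curve fit vs DMSO baseline.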

Read-out in test [5]: Vascular cell adhesion molecule 1 (VCAM1), VCAM1 (gene 7412)
Nature of the test: BSK_4H_VCAM1: BioMAP Diversity Plus: 4H Assay for Vascular cell adhesion molecule 1 (VCAM1) Biomarker Activity (AID 2283033).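 On outcome: cell-surface VCAM-1 protein measured by ELISA.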 Conditions: primary human endothelial cells (HUVEC); actives raise or lower the signal. Summed up:
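HUVEC, 24 h post-dose; VCAM-1 by ELISA. Bidirectional curve fit vs DMSO baseline. Parallel SRB total-protein stain (0.1% SRB after 10% TCA fixation, 560 nm) for cytotoxicity.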

Read-out in test [6]: Monokine induced gamma interferon (MIG), CXCL9 (gene 4283)
As to the kind of experiment: BSK_BE3C_MIG: BioMAP Diversity Plus: BE3C Assay for Monokine induced gamma interferon (MIG) Biomarker Activity (AID 2283035).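 On outcome: MIG protein measured by ELISA in BE3C cultures after 24 h of dosing.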 Conditions: primary human bronchial epithelial cells; actives raise or lower the signal. The method, boiled down:
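hu bronchial epithelial 1° cells, 24 h cpd; MIG by ELISA; bidirectional fit, DMSO = baseline.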

Read-out in test [7]: Transforming growth factor beta 1 (TGFb1), TGFB1 (gene 7040)
As to the kind of experiment: BSK_BE3C_TGFb1: BioMAP Diversity Plus: BE3C Assay for Transforming growth factor beta 1 (TGFb1) Biomarker Activity (AID 2283036;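 on outcome: TGF-b1 protein level measured by ELISA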). The settings on record: primary human bronchial epithelial cells; actives raise or lower the signal. The method, boiled down: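 Read-out: ELISA for TGF-b1 in primary human bronchial epithelial cultures, 24 h post-dose. Bidirectional curve fitting vs DMSO control; gain or loss of signal both scored.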

Read-out in test [8]: Plasminogen activator inhibitor-1 (PAI1), SERPINE1 (gene 5054)
As to the kind of experiment: BSK_BE3C_PAI1: BioMAP Diversity Plus: BE3C Assay for Plasminogen activator inhibitor-1 (PAI1) Biomarker Activity (AID 2283037). The settings on record: primary human bronchial epithelial cells; actives raise or lower the signal. Summed up: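 ELISA read-out of PAI-1 from human bronchial epithelial primary cells, 24 h post-dosing; bidirectional curve fit vs DMSO baseline, gain or loss of signal scored.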

Read-out in test [9]: urokinase plasminogen activator (uPA), PLAU (gene 5328)
As to the kind of experiment: BSK_BE3C_uPA: BioMAP Diversity Plus: BE3C Assay for urokinase plasminogen activator (uPA) Biomarker Activity (AID 2283038).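 On outcome: uPA protein level quantified by ELISA in cell cultures; uPA read one day after compound addition.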 The settings on record: primary human bronchial epithelial cells; actives raise or lower the signal. Summed up: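 ELISA for uPA on human primary bronchial epithelial cultures 24 h post-treatment, gain or loss against DMSO. Parallel SRB staining (0.1% after 10% TCA fixation, 560 nm) assessed overt cytotoxicity.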

Read-out in test [10]: Urokinase-type plasminogen activator receptor (uPAR), PLAUR (gene 5329)
As to the kind of experiment: BSK_BE3C_uPAR: BioMAP Diversity Plus: BE3C Assay for Urokinase-type plasminogen activator receptor (uPAR) Biomarker Activity (AID 2283039).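 On outcome: uPAR protein level measured by ELISA on the cells; cells exposed to compound for one day before measurement.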 Conditions: primary human bronchial epithelial cells; actives raise or lower the signal. Summed up: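 ELISA readout of uPAR on human lung primary bronchial epithelial cells, 24 h post-dosing. Bidirectional curve fit relative to DMSO vehicle baseline; gain or loss of signal both scored.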

Read-out in test [11]: Interleukin-6 (IL6), IL6 (gene 3569)
As to the kind of experiment: BSK_CASM3C_IL6: BioMAP Diversity Plus: CASM3C Assay for Interleukin-6 (IL6) Biomarker Activity for (AID 2283040). Conditions: primary human coronary artery smooth muscle cells; actives raise or lower the signal.

Read-out in test [12]: Tissue plasminogen activator (tPA), PLAT (gene 5327)
As to the kind of experiment: BSK_BE3C_tPA: BioMAP Diversity Plus: BE3C Assay for Tissue plasminogen activator (tPA) Biomarker Activity (AID 2283041).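 On outcome: tPA level quantified by ELISA one day after compound addition.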 The settings on record: primary human bronchial epithelial cells; actives raise or lower the signal. Summed up: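 ELISA read-out of tPA on human primary bronchial epithelial cells, 24 h post-dosing; bidirectional fit vs DMSO negative control/baseline.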

Read-out in test [13]: Interleukin-8 (IL8), CXCL8 (gene 3576)
Nature of the test: BSK_CASM3C_IL8: BioMAP Diversity Plus: CASM3C Assay for Interleukin-8 (IL8) Biomarker Activity (AID 2283042).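 Further: IL-8 protein level quantified by ELISA.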 Conditions: primary human coronary artery smooth muscle cells; actives raise or lower the signal.

Read-out in test [14]: Human Leukocyte Antigen - DR isotype (HLADR), HLA-DRA (gene 3122)
As to the kind of experiment: BSK_CASM3C_HLADR: BioMAP Diversity Plus: CASM3C Assay for Human Leukocyte Antigen - DR isotype (HLADR) Biomarker Activity (AID 2283043).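 Further: cell-surface HLA-DR protein level quantified by ELISA.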 Conditions: primary human coronary artery smooth muscle cells; actives raise or lower the signal.

Read-out in test [15]: Macrophage colony-stimulating factor (MCSF), CSF1 (gene 1435)
Nature of the test: BSK_CASM3C_MCSF: BioMAP Diversity Plus: CASM3C Assay for Macrophage colony-stimulating factor (MCSF) Biomarker Activity (AID 2283044).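 Further: M-CSF protein amount quantified by ELISA after 24 h exposure.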 Conditions: primary human coronary artery smooth muscle cells; actives raise or lower the signal.

Read-out in test [16]: Low-density lipoprotein receptor (LDLR), LDLR (gene 3949)
Nature of the test: BSK_CASM3C_LDLR: BioMAP Diversity Plus: CASM3C Assay for Low-density lipoprotein receptor (LDLR) Biomarker Activity (AID 2283045).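 Further: LDLR protein level on the cell surface quantified by ELISA.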 Conditions: primary human coronary artery smooth muscle cells; actives raise or lower the signal.

Read-out in test [17]: Monocyte Chemoattractant Protein-1 (MCP1), CCL2 (gene 6347)
As to the kind of experiment: BSK_CASM3C_MCP1: BioMAP Diversity Plus: CASM3C Assay for Monocyte Chemoattractant Protein-1 (MCP1) Biomarker Activity (AID 2283046).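 Further: MCP-1 level quantified by ELISA 24 h after dosing.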 The settings on record: primary human coronary artery smooth muscle cells; actives raise or lower the signal.

Test [18] can be described thus: BSK_CASM3C_Proliferation: Cell Proliferation Assessment in the BioMAP Diversity Plus: CASM3C Assay (AID 2283047).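 Further: sulforhodamine B total protein stain as relative cell number at 560 nm; sub-confluent cells exposed 48 h before staining; fitted both ways against DMSO so gain or loss of cell number.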 The settings on record: primary human coronary artery smooth muscle cells.
Read-out in test [19]: Monokine induced gamma interferon (MIG), CXCL9 (gene 4283)
Nature of the test: BSK_CASM3C_MIG: BioMAP Diversity Plus: CASM3C Assay for Monokine induced gamma interferon (MIG) Biomarker Activity (AID 2283048).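 Further: MIG protein level measured by ELISA.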 The settings on record: primary human coronary artery smooth muscle cells; actives raise or lower the signal.

Read-out in test [20]: Interferon-gamma inducible Protein 10 (IP10), CXCL10 (gene 3627)
As to the kind of experiment: BSK_BE3C_IP10: BioMAP Diversity Plus: BE3C Assay for Interferon-gamma inducible Protein 10 (IP10) Biomarker Activity (AID 2283034). The settings on record: primary human bronchial epithelial cells; actives raise or lower the signal. The method, boiled down: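 ELISA readout of IP-10 in BE3C system: primary human bronchial epithelial cells, 24 h post-dosing; bidirectional curve fit vs DMSO baseline.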

For `CCOC(=O)/C=C(C)/C=C/C[C@@H](C)CCCC(C)C`, the concentration at half-maximal activity (AC50) in test [1] is 5.42 µM (active); in test [2], 31.8 µM (active); in [3], 33 µM (active); in [4], 20 µM (active); in [5], 30.6 µM (active); in test [6], 30 µM (active). Further, the AC50 in test [7] is 20 µM (active); in test [9] it was 20 µM (active); in [10], 20 µM (active); in test [11], 30.7 µM (active); in test [12], 9.78 µM (active); in test [14], 18.5 µM (active). Besides, the AC50 is 26.6 µM (active) in test [15]; 27.2 µM (active) in test [16]; 31.9 µM (active) in test [17]; 29 µM (active) in [18]; 30 µM (active) in [19]. Besides, the outcome in test [8] and in [13] was inactive.

As to `O=S(=O)(c1ccc(Cl)cc1)c1ccc(Cl)cc1`, the outcome in test [1], in test [2], in [3], in test [4], in test [5] and in test [6] was inactive. For the same compound, the outcome in test [7], in [8], in test [9], in test [10], in test [11] and in test [12] was inactive. Also, the result in [13], in test [14], in test [15], in test [16], in test [17] and in [18] was inactive. Also, in test [19], the result was inactive.

In the case of `CCOP(=S)(OCC)SCSP(=S)(OCC)OCC`, the result in [1], in [2], in [3], in test [4], in test [5] and in [6] was inactive. The outcome in test [7], in test [8], in test [9], in test [10], in test [11] and in [12] was inactive. Besides, the result in [13], in [14], in test [15], in [16], in [17] and in test [18] was inactive. Further, in test [19], the result was inactive.

Turning to `CC(C)(c1ccccc1)c1ccc(O)c(C(C)(C)c2ccccc2)c1`, the outcome in test [1] was inactive. The half-maximal activity concentration (AC50) in test [2] was 9.78 µM (active); in test [3] it was 7.22 µM (active); in [4] it was 13.6 µM (active); in test [5], 8.48 µM (active); in test [6] it was 22.7 µM (active); in [7], 16.8 µM (active). Besides, the concentration at half-maximal activity (AC50) is 14.3 µM (active) in test [8]; 16.2 µM (active) in [9]; 29.3 µM (active) in [10]; 26.4 µM (active) in test [11]; 14.7 µM (active) in test [12]; 28.5 µM (active) in test [13]. Further, the AC50 in test [14] was 25.8 µM (active); in [15], 25.3 µM (active); in test [16], 28.2 µM (active); in [18] it was 7.92 µM (active); in [19] it was 29.4 µM (active).

Consider `CCOP(=S)(OCC)Oc1nc(Cl)c(Cl)cc1Cl`, for which the result in test [1], in [2], in test [3], in test [4], in [6] and in [7] was inactive. For the same compound, the result in test [8], in test [9], in [10], in test [11], in test [12] and in [13] was inactive. Moreover, the result in [14], in [15], in [16], in test [17], in [18] and in [19] was inactive. In addition, the half-maximal activity concentration (AC50) in test [5] is 15.8 µM (active).

For the compound `CCCCCCCCC(=O)NCc1ccc(O)c(OC)c1`, the result in [1], in [2], in [3], in test [4], in test [5] and in test [6] was inactive. The outcome in test [7], in test [9], in [10], in test [11], in [12] and in [13] was inactive. Moreover, the outcome in test [15], in [16], in [17] and in test [19] was inactive. Further, the half-maximal activity concentration (AC50) in test [8] is 20 µM (active); in test [14], 32.3 µM (active); in test [18], 20 µM (active).

On to `C(=NC1CCCCC1)=NC1CCCCC1`, for which the result in test [1], in [7], in [8], in test [12] and in [13] was inactive. In addition, the AC50 was 8.81 µM (active) in test [2]; 20 µM (active) in test [4]; 7.64 µM (active) in [5]; 20 µM (active) in [20]; 36.3 µM (active) in [6]; 31.8 µM (active) in [9]. The concentration at half-maximal activity (AC50) is 20 µM (active) in test [10]; 36.8 µM (active) in test [11]; 20 µM (active) in [14]; 26.1 µM (active) in test [15]; 34.5 µM (active) in test [16]; 32.8 µM (active) in test [17]. For the same compound, the AC50 in [19] is 33.5 µM (active).
